From PubChem BioAssay
KB-V1 cytotox: KB-V1 MDR subline cytotoxicity. Potency, µM (titrated, usually from 46.1 µM), usual class: cytotoxic. 400,000 tested, 3.4% active. KB-V1 MDR cells viability, CellTiter-Glo, 72 h; also: nearly all actives have a fitted effect of over 60% in size
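KB-V1, DMEM (no phenol red) + 10% FBS; cpd pin-transferred, titration series; 72 h, 37 degrees C; CellTiter-Glo, luminescence. Data normalized, curve-fit.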
HT1080-NT tox: kills 2HG-producing HT-1080-NT fibrosarcoma cells; HT-1080-NT fibrosarcoma viability, CellTiter-Glo ATP luminescence, 48 h; Potency, µM (doses to about 46.1 µM), inactives show at the top dose activity, negative = less viability, usual class: cytotoxic; 360,000 tested, 1.6% active; AID 686970;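 also: NT is the 2HG producing partner of a matched IDH1 knockdown line; 0% = DMSO-treated cells and -100% = media-only wells without cells; nearly all actives have a fitted effect of over 55% in size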
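Toxicity toward the 2HG-producing NT line was scored as %Activity, normalised to DMSO and no-cell wells, from CellTiter-Glo luminescence after 48 hours' treatment.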
HT1080 IDH1KD tx: toxicity to HT-1080 IDH1 knockdown cells (counter line); HT-1080 IDH1 knockdown viability, ATP luminescence, 48 h; Potency, µM (highest dose often 46.1 µM), for inactives: at the top dose activity, negative = toxicity, most hits filed as cytotoxic; 360,000 tested, 2% active;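 also: 0% = DMSO wells and -100% = cell-free medium wells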
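Viability of IDH1-knockdown HT-1080 fibrosarcoma cells was assessed by CellTiter-Glo after 48 h at 37 °C with titrated compound; concentration-effect curves were classified by fit quality and response size.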
DT40 TDP1 CPT: DT40-hTDP1 cell growth loss with CPT; Potency, µM (top dose mostly 46.2 µM), for inactives: top-dose activity change, negative = growth inhibition, hits mostly inhibitors; chicken DT40 Tdp1-/-;hTDP1 cells + 20 nM CPT, ATP luminescence, 48 h; 420,000 tested, 12% active; AID 686979; also: nearly all actives have a fitted effect of over 55% in size
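Chicken DT40 Tdp1-/- cells stably complemented with human TDP1 were seeded at 400 cells/well in medium containing 20 nM camptothecin, exposed to pin-transferred compounds, and grown at 37 °C for at least 48 hr. Viability was read as ATP luminescence.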
DT40 TDP1 no CPT: qHTS for Inhibitors of human tyrosyl-DNA phosphodiesterase 1 (TDP1): qHTS in cells in absence of CPT | Potency, µM (highest dose often 46.2 µM), for the others: at the top dose activity change, negative = growth inhibition, actives largely listed as inhibitors | AID 686978, 2013 | 420,000 tested, 15% active | DT40 Tdp1-/- hTDP1 cells, no CPT, ATP luminescence, 48 h; also: nearly all actives have a fitted effect of over 55% in size
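Chicken DT40 Tdp1-/- cells stably complemented with human TDP1 were seeded at 400 cells/well with DMSO in place of 20 nM camptothecin. After compound pinning, cells grew at least 48 hr at 37 °C; viability read by CellTiter-Glo luminescence.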
KB-3-1 tox: KB-3-1 parental cell cytotoxicity. KB-3-1 viability, CellTiter-Glo ATP luminescence, 72 h. Potency, µM (top dose mostly 46.1 µM), usual class: cytotoxic. 400,000 tested, 1.4% active. AID 1347075; also: nearly all actives have a fitted effect of over 60% in size
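Cells are dispensed, compounds pinned in, plates held at 37 °C for 72 h, then CellTiter-Glo is added and luminescence read after 10 minutes. Cell line: parental KB-3-1 in phenol-red-free DMEM, 10% FBS.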
Numbers without * were called inactive; i = inactive; ? = inconclusive; / = not tested or not shown; [ ] = another dose, or the depositor's remark. Compounds with a hit are over-represented: about 19% of the library has one in this group of screens. Calls follow the shape of the dose curve; as a rule, active = well fitted curve in the direction sought with a large enough effect; inconclusive = small, poorly fitted or top-dose-only effect, or another doubt; inactive = no such curve, though single readings can be large; an effect the other way counts as inactive or inconclusive. Unless noted, % is scaled to controls: 0 for no effect and ±100 for the full control effect; potency is read from the fitted curve at half-maximal effect.

SMILES	KB-V1 cytotox	HT1080-NT tox	HT1080 IDH1KD tx	DT40 TDP1 CPT	DT40 TDP1 no CPT	KB-3-1 tox
CCOc1ccc(NC(=O)CN(C)C(=O)c2ccccc2Cc2ccccc2)cc1OCC	?	7.0%[9.24 µM]	-13.3%	14.6µM*	9.2µM*	i
CC(C)C[C@H]1CNC(=S)N1CC1CCCN1C[C@H](Cc1ccccc1)N1C[C@H](Cc2ccc(O)cc2)N(CC2CCCCCC2)C1=S (stereo partly drawn)	?	-21.2%	?	?	?	?
Cc1ccc(N(C)S(=O)(=O)c2nnc(NC(=O)C3CCCCC3)s2)cc1	/	/	/	4.0%	-11.2%	/
COc1ccc(NC(=O)C2(C)CCN2C(=O)c2ccccc2CCc2ccccc2)cc1OC (stereo not drawn)	?	-14.6%	-17.6%	14.6µM*	9.2µM*	i
O=C(CSc1nnc(-c2cccs2)n1-c1cccc(Cl)c1)c1cccc2c1OCCO2	8.2µM*	15.7%	7.1%	?	16.4µM*	i
O=C(NCCc1ccccc1)C1CCCN(C(=O)Nc2ccc(F)cc2)C1 (stereo not drawn)	?	-4.1%	-9.3%	6.51µM*	6.51µM*	?
O=C(Nc1nc2ccccc2n1CCOc1ccccc1Cl)c1ccccc1	i	/	/	?	?	i
COc1ccc(C(=O)Nc2ccc(C)cn2)c(OC)c1	16.4µM*	?	-7.9%	20.6µM*	?	?
O=S(=O)(NCC1CCCO1)c1ccc(Cl)cc1 (stereo not drawn)	i	7.9%	5.1%	-1.0%	4.2%	i
CNC(=O)CN1C(=O)CSc2ncccc21	i	0.0%	1.6%	-2.3%	-19.1%	i
COc1cc(-c2ccc3ncnc(NCc4ccc(C)o4)c3c2)cc(OC)c1OC	i	/	/	/	/	?
O=C(Nc1ccc(F)cc1)c1ccc(S(=O)(=O)NCC2CCCO2)cc1 (stereo not drawn)	13µM*	?	2.9%[9.24 µM]	18.4µM*	13µM*	?
O=C(C1CCN(S(=O)(=O)Cc2ccccc2)CC1)N1CCN(c2ccc(F)cc2)CC1	/	/	/	23.1µM*	?	/
CN1CCN(C(=O)c2cc3nc(-c4ccccc4)cc(-c4ccccc4)n3n2)CC1	i	14.6µM*	?	-27.8%	?	i
NC(=O)CC(NC(=O)Cc1cccc2ccccc12)c1ccc(NCCc2ccccc2F)c([N+](=O)[O-])c1 (stereo not drawn)	i	14.6%	5.7%	20.6µM*	?	i
CCn1c2ccc(C)cc2c2nnc(SCCN3CCOCC3)nc21	?	-17.3%	?	?	20.6µM*	?
O=P(O)(O)C(O)(Cc1cccnc1)P(=O)(O)O	/	/	/	1.9%	-2.5%	/
COc1ccc(NC(=O)c2ccccc2NC(=O)c2ccco2)cc1	?	-7.1%	-17.1%	?	?	i
COc1cccc(CSc2nc3n(n2)C(c2cccc(F)c2)C(C(=O)Nc2ccccc2C)=C(C)N3)c1 (stereo not drawn)	?	/	/	3.7%	-2.9%	i
Cc1ccc(-n2cc(-c3ccccc3)c3c(N4CCOCC4)ncnc32)cc1	?	?	?	-29.3%	?	i
COCCN(CC(=O)Nc1cccc(C)c1C)C(=O)c1cc2c(s1)CCC2	7.31µM*	0.1%	0.4%	5.7%	-5.4%	i
CCN(CC)S(=O)(=O)c1ccc(N2CCCCC2)c(NC(=O)/C=C/c2cc(OC)c(OC)c(OC)c2)c1	i	19.9%	13.0%	?	11.6µM*	i
CC(=O)Cc1nsc(NC(=O)c2ccc(COc3ccccc3C)o2)n1	i	?	?	-1.9%	12.3%	i
CCN(CC)c1ccc(NC(=O)Cn2nc(C)n3cccc3c2=O)c(C)c1	i	/	/	14.6µM*	18.4µM*	i
CCCN1CCC(NC(=O)Cc2cccc(C)c2)CC1	i	-1.1%	-3.7%	25.6%	-1.5%	i
SMILES	KB-V1 cytotox	HT1080-NT tox	HT1080 IDH1KD tx	DT40 TDP1 CPT	DT40 TDP1 no CPT	KB-3-1 tox
COc1ccc(-c2nc3c(C)cc(Br)cn3c2Cc2cccc(F)c2)cc1OC	i	?	?	?	?	i
Cc1cccc(-c2nc(S(=O)(=O)c3ccc(F)cc3)c(N3CCN(c4ccccc4)CC3)o2)c1	i	/	/	?	?	i
Cc1cccc(NC(=S)NC2CC3CCCC(C2)N3CC(C)C)c1C (stereo not drawn)	20.6µM*	6.5%	13.1%	-20.3%	-23.9%	i
COc1cc2ccccc2cc1C(=O)O	i	2.7%	9.4%	-1.3%	-13.9%	i
CCN(CC)S(=O)(=O)c1ccc(N2CCCC2)c(NS(=O)(=O)c2ccccc2)c1	i	-0.2%	-2.7%	23.1µM*	?	i
COc1ccc(Cl)cc1NC(=O)CSc1cn(CC(=O)N2CCCC2)c2ccccc12	/	/	/	11.6µM*	3.26µM*	/
CC1(C)CC(=O)c2cc(-c3nc(-c4ccccc4)cs3)c(=O)[nH]c2C1	i	/	/	9.2µM*	13µM*	i
O=C(Cc1ccccc1)Nc1ccc(NC(=O)c2cccs2)c(Cl)c1	20.6µM*	13.2%	12.9%	-3.5%	?	i
CCc1ccc(NC(=O)Cn2c(=O)n(Cc3ccco3)c(=O)c3oc4ccccc4c32)cc1	i	/	/	-21.2%	-15.2%	i
COc1ccc2[nH]c3c(c2c1)CCN1C(=O)C(CC(=O)NCC24CC5CC(CC(C5)C2)C4)C[C@H](C(=O)N2CCOCC2)[C@@]31C (stereo partly drawn)	i	0.0%	-15.2%	?	?	i
COc1cc(NC(=O)c2cc(-c3cccc(OC)c3)n[nH]2)cc(OC)c1	i	/	/	14.6µM*	20.6µM*	i
CN(CC(=O)Nc1ccccc1Br)C(=O)c1sccc1-c1ccccc1	?	-4.4%	-0.2%	?	13µM*	i
O=C(Nc1ccc(F)cc1)c1ccccc1Oc1ccc(C(F)(F)F)cc1[N+](=O)[O-]	16.4µM*	?	?	?	?	i
O=C(CCl)Nc1cccc(Oc2cnccn2)c1	?	?	?	18.4µM*	9.2µM*	20.6µM*
O=C(NCc1ccccc1Cl)C1CCCN(C(=O)Nc2ccc(F)cc2)C1 (stereo not drawn)	i	-7.7%	-17.4%	?	-29.0%	i
CCNc1ccc(C(=O)N/N=C/c2c(C)nn(-c3ccccc3)c2N2CCCC2)cc1[N+](=O)[O-]	i	22.4%	18.8%	18.4µM*	?	i
O=C(COc1ccc(Cl)cc1)NCCc1csc(-c2cccc(F)c2)n1	i	/	/	?	?	i
C/C(=N\NC(=O)C1(C)CC1(Br)Br)c1ccc(NC(=O)C2CCC2)cc1 (stereo not drawn)	?	?	?	18.4µM*	?	20.6µM*
CC1CC(C)(C)NC(=S)N1CC(=O)N1CCN(Cc2ccccc2)CC1 (stereo not drawn)	i	23.3%	1.1%	1.4%	4.6%	i
